Compound activity: PubChem BioAssay, National Center for Advancing Translational Sciences (NCATS)
D3 antag = D3 dopamine receptor (human) antagonism; hit rate 2.5% among 360,000; D3R cells, DiscoveRx beta-arrestin luminescence, antagonist mode; active compounds read low; max response, negative = inhibition, %; AID 652054; in the data active means max response below about -50%; inconclusive means no clear call, values can overlap the other calls; further: on the % scale 0 is the no-effect control and ±100 the full control effect
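Cells expressing the human receptor were seeded at 1500 cells/well, incubated overnight at 37 degrees C in 5% CO2, then exposed to library compounds with dopamine controls for 90 minutes at 37 degrees C before luminescent detection.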
HEK293 tox = cytotoxicity counter-screen for GLP-1 receptor inverse agonists. hit rate 0.13% among 410,000. HEK293 cAMP-luciferase reporter cells, luminescence, 24 h. Potency, µM (doses to about 38.3 µM), for the others: at the highest dose activity change, negative = inhibition, most hits filed as inhibitors;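 further: loss of luciferase light is scored as toxicity; potency means the concentration at half of the fitted maximal effect; on the % scale 0 is the no-effect control and ±100 the full control effect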
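A 23 nL compound transfer followed 12 hours of cell culture at 37 deg C; exposure then lasted 24 hr. Luciferase assay detection reagent was dispensed and plates read for luminescence after a 12 min room-temperature wait.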
ClpP mod = qHTS Assay for Activators of ClpP; Potency, µM (highest dose often 57.5 µM), inactives show top-dose activity change, negative = active; purified B. subtilis ClpP, FRET peptide cleavage, 20 min; ATP-dependent Clp protease proteolytic subunit (Bacillus subtilis (strain 168)), P80244; hit rate 1.9% among 340,000; active means well fitted falling curve with a large enough effect; inconclusive means small, poorly fitted or top-dose-only effect; inactive means no such curve, though single readings can be large or run the other way; further: potency means the concentration at half of the fitted maximal effect; the source files actives as falling curves though it sought activators and does not explain the sign; nearly all actives have a fitted effect of over 65% in size
Target sequence (P80244 whole entry, looked up): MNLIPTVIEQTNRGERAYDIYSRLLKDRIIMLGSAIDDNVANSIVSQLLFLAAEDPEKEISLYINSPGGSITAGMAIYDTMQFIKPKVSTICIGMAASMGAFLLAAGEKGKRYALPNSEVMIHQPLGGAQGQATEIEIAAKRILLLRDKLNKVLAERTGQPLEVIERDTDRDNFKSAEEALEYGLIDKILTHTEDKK
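FRET quenching reversal measured ClpP activation: 10 microg/mL B. subtilis ClpP at pH 8 with the FRET-FV decapeptide, read at 430 nm after 320 nm excitation. The 20-min minus 0-min signal was scaled between DMSO/no-enzyme wells and ADEP (5.8 microM final).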
GLP1R inv ag = inverse agonists of human GLP-1 receptor; Potency, µM (top dose mostly 38.3 µM), inactives show top-dose activity change, negative = inhibition, hits mostly inhibitors; hit rate 1.6% among 410,000; P43220; HEK293 GLP-1R CRE-luciferase, luminescence, 24 h; GLP-1R form is constitutively active; further: potency means the concentration at half of the fitted maximal effect; on the % scale 0 is the no-effect control and ±100 the full control effect; nearly all actives have a fitted effect of over 55% in size
Target sequence (P43220 whole entry, looked up): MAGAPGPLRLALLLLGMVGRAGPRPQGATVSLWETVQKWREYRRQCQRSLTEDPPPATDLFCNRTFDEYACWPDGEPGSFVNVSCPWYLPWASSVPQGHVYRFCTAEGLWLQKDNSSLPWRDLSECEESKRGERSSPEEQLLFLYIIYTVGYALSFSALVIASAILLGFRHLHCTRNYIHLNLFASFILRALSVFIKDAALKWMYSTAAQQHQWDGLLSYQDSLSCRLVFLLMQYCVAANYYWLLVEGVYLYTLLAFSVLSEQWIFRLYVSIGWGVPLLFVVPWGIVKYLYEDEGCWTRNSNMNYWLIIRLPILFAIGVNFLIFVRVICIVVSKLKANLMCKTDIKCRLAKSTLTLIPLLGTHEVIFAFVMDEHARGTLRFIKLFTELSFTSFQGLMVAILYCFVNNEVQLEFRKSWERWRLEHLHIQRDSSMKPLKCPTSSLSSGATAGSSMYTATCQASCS
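Stable HEK293 clone (constitutively active GLP-1R + cAMP-response luciferase); 200 cells/uL plated, 12 h pre-culture, compound 24 hr, 37 deg C/5% CO2; detection reagent 12 min RT; luminescence.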
GLP1R ag = activates the human GLP-1 receptor; hit rate 0.007% among 380,000; HEK293 GLP-1R CRE-luciferase, luminescence, 4-6 h; cells express a hypersensitive GLP-1R form; AID 624172; Potency, µM (doses to about 45.6 µM), without a hit: at the highest dose activation, actives largely listed as activators; further: potency means the concentration at half of the fitted maximal effect; % of control where 0% means no effect
DRD3 agonist = agonists of human D3 dopamine receptor. P35462. D3R DiscoveRx beta-arrestin cells, luminescence, 90 min. max activation, %. hit rate 0.58% among 410,000; in the data active means max activation above about 30%; further: 0% is about no effect
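Agonist-mode cell screen: cells plated at 1500/well and incubated overnight at 37 °C, then exposed to library compounds for 90 min at 37 °C. Detection reagent was added for 30–60 min at room temperature, and luminescence was read.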
* = called active by the depositor; i = inactive; ? = inconclusive; / = no result given. Shown are actives, neighbours in structure and some others; about 5.7% of the full set was active somewhere. Unless noted, the call rests on the fitted dose curve; in most records, active means well fitted curve in the direction sought with a large enough effect; inconclusive means small, poorly fitted or top-dose-only effect, or another doubt; inactive means no such curve, though single readings can be large; an effect the other way counts as inactive or inconclusive.

SMILES | D3 antag | HEK293 tox | ClpP mod | GLP1R inv ag | GLP1R ag | DRD3 agonist
CCC1CCCN1Cn1cnc2c([nH]c3ccccc32)c1=O (stereo not given) | 8 | 0% | 25µM* | 17% | -9% | -10
COc1ccc(CNC(=O)c2cc3cccc4c3n2CC(C)S4)c(OC)c1 (stereo not given) | / | -11% | 14µM* | 7.9µM* | / | -2
Cc1cc(O)c(C(C)C)cc1C1(c2cc(C(C)C)c(O)cc2C)OC(=O)c2ccccc21 | 108 | ? | / | ? | -6% | 61*
Cc1ccc(NC(=O)CCS(=O)(=O)c2ccc3nc(C)sc3c2)c(C)c1 | / | -5% | 4% | 0% | / | -9
CCc1cccc(NC(=O)c2oc3ccc4c(c3c2C)C(=O)CC(C)(C)O4)c1 | / | -9% | ? | ? | / | 6
CCOC(=O)c1cc([N+](=O)[O-])cc([N+](=O)[O-])c1Sc1ncnc2nc[nH]c12 | -86* | -43% | -1% | ? | -14% | -25
Cc1ccc2c(c1)N(C(=O)N1CCC(C(=O)NC3CCCCCC3)CC1)CC(C)O2 (stereo not given) | / | 5% | 1% | 7% | / | 5
CC(=O)c1ccc(NC(=O)CCc2c(C)nc3cc(-c4ccc(Cl)cc4)nn3c2C)cc1 | / | 4% | ? | 3% | 1% | -1
O=C(Cn1nc(Cl)nc1Cl)c1cc2ccccc2oc1=O | -12 | 11% | 28µM* | 23% | 0% | 1
Cc1ccc(NC(=O)NC2CCCc3ccccc32)cc1 (stereo not given) | 3 | -6% | -2% | ? | 4% | 5
COc1ccc(C)cc1NC(=O)c1ccc2nc(Cc3ccccc3)oc2c1 | / | -1% | -24% | -12% | / | 9
Cc1ccc(OCC(=O)Nc2cccc(C(=O)OCc3cc(=O)n4cc(C)sc4n3)c2)cc1 | / | -7% | -14% | -21% | / | 3
Cc1ccccc1NC(=S)N(CCN1CCCCCC1)Cc1cccs1 | ? | -29% | -2% | ? | 5% | -22
Cc1ccccc1CC1(CO)CCCN(Cc2nc(-c3cccs3)oc2C)C1 (stereo not given) | -104* | ? | -29% | ? | 19% | -2
CS/C(=N\S(=O)(=O)c1cccs1)Nc1cccc(Cl)c1C | 23 | -8% | 1% | ? | 16% | 7
CCN1CCN(C(=S)c2ccc(-c3ccccc3)cc2)CC1 | ? | 2% | -4% | -2% | 0% | -4
COC(=O)Cn1ncc2c3ccccc3n(C)c2c1=O | -4 | -5% | 14µM* | 14% | 16% | -8
CCc1ccc2nc(N(CCN(C)C)C(=O)c3ccc4ccccc4c3)sc2c1 | -4 | 8% | -2% | 13µM* | -1% | -13
CCN(CC(=O)NC(=O)NCc1ccco1)Cc1ccccc1 | -26 | -3% | / | -25% | 16% | 6
O=C1COC(c2ccccc2O)=NN1CCCl | 0 | 4% | -1% | 6% | -11% | -11
Cc1cc(F)ccc1-c1cc(C(=O)NCc2ccccc2)[nH]n1 | -89* | 2% | 0% | ? | -3% | -20
O=C1N(Cc2ccccc2)c2ccc(Br)cc2[C@]12C[C@H](O)CO2 | 33 | -6% | 1% | -12% | / | 7
COc1ccc(CCC(C)NCCc2ccc(Cl)cc2Cl)cc1 (stereo not given) | 0 | ? | -2% | 10µM* | -2% | -3
Cc1onc(-c2ccccc2)c1C(=O)NC(=S)Nc1sc2c(c1C#N)CCCC2 | -9 | 2% | -6% | 8% | -1% | 11
CCOC(=O)/C(=N\Nc1ccccc1Cl)N1CC(C)OC(C)C1 (stereo not given) | 9 | -20% | / | 5µM* | 21% | 7
SMILES | D3 antag | HEK293 tox | ClpP mod | GLP1R inv ag | GLP1R ag | DRD3 agonist
CCN(CC)C(=O)C1=C(C)N(Cc2ccc(C(C)(C)C)cc2)C(=O)C(CC(=O)NC(c2ccccc2)c2ccccc2)C1 (stereo not given) | 3 | -24% | -2% | 7.9µM* | 6% | 3
CCCCC(=O)NC(=S)NNC(=O)CC#N | -13 | 0% | -2% | 14% | 0% | -2
O=C(OCC(=O)N1CCOCC1)c1cncc(Br)c1 | -1 | 4% | 0% | 1% | -3% | -2
Cc1ccccc1CN1CCN(C/C=C/c2ccccc2)CC1 | -192* | -20% | 0% | ? | 0% | -41
O=C(N/N=C/c1ccc(Br)s1)c1c[nH]c2ccccc12 | -55* | -18% | -2% | -28% | 2% | -21
COc1cccc(NC(=O)CN(CCc2ccccc2)S(=O)(=O)c2ccc(Cl)cc2)c1 | / | 14% | -6% | -14% | / | -10
CCOC(=O)C1=C(CSCC(=O)OC)NC(=O)NC1c1cc(C)ccc1C (stereo not given) | 13 | 1% | -2% | 0% | 0% | 1
COc1ccc(OCC(=O)NCC2(N3CCN(C)CC3)CCCCC2)cc1 | / | 3% | -2% | -17% | / | 4
NC(=O)OC[C@@H]1[C@H](NC(=O)/C(=N\OCC(=O)O)c2csc(N)n2)C(=O)N1S(=O)(=O)O | / | / | / | / | / | 1
Cc1cc(NC(=O)CSc2nc3cc4c(cc3c(=O)n2CCc2ccccc2)OCO4)no1 | -53* | -23% | 3% | 0% | -13% | 2
CCN(CC)C(=O)C1CCCN(c2ccc([N+](=O)[O-])cc2/C=N/NC(=O)c2ccc([N+](=O)[O-])cc2)C1 (stereo not given) | -79* | 2% | -1% | 1% | -5% | -7
COC(=O)c1ccc(-c2ccc(CNCC(O)c3ccccc3)o2)cc1 (stereo not given) | -8 | -5% | 16µM* | 0% | 5% | 6
COc1ccccc1N1CCN(S(=O)(=O)c2ccc(F)c(C(=O)Nc3ccc(C)c(F)c3)c2)CC1 | / | -2% | 0% | ? | / | 8
O=C(Nc1cccc(-c2nnc(-c3ccco3)o2)c1)C(c1ccccc1)c1ccccc1 | ? | 11% | 11µM* | 8.9µM* | -2% | -4
CCN1CCN(Cc2ccc(NC(=O)c3ccc(C)c(NC(=O)c4c[nH]c5cc(C(F)(F)F)ccc5c4=O)c3)cc2C(F)(F)F)CC1 | 1 | ? | -6% | 10µM* | 0% | 3
COc1cccc(Oc2ccc(N)cn2)c1 | -17 | 3% | 25µM* | -15% | -1% | -6
CN1CCn2cnc(C(=O)N[C@@H](Cc3ccccc3)C(=O)OC(C)(C)C)c2C1=O | -3 | -13% | 1% | 0% | 2% | 0
O=C(c1ccc2c(c1)N(Cc1cccc(Cl)c1)C(=O)c1ccccc1S2(=O)=O)N1CCc2ccccc21 | / | 10% | -4% | -1% | / | -12
CCOC(=O)c1ccc(NC(=O)CN2C(=O)CSC2=O)cc1 | 2 | -5% | 1% | 1% | 3% | -7
COC(=S)Nc1cccc(C(F)(F)F)c1 | 5 | 1% | / | 0% | 8% | -3
COc1ccc(OC)c(NC(=O)C2(C)CCN2Cc2cccc(OC)c2F)c1 (stereo not given) | 80 | -4% | -1% | ? | 0% | 13
